The values that follow come from PubChem BioAssay (NCI).

About 83,000 compounds went through this panel and 20% of them were active in at least one assay; those are over-represented in the sample as a whole.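 The test compound was applied at a single concentration to cells in 96-well plates for 48 hours, and percent growth was recorded.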 Values without a mark were called inactive. The source made the active and inactive calls. Rule for the calls: active = growth percent below 10; inactive = the rest.

Test systems include SK-MEL-2 melanoma; EKVX NSCLC; SN12C renal; UO-31 renal; TK-10 renal; ACHN renal; A498 renal; CCRF-CEM leukemia; MOLT-4 leukemia; CAKI-1 renal.
Holding throughout (test): NCI-60 one-dose screen, 48 h (100 = growth as untreated, 0 = no growth, -100 = all killed)
Conditions in all cases: 10 µM unless noted

Consider `O=C(N/N=C/c1ccc([N+](=O)[O-])cc1)c1ccccc1Nc1ccnc(C(F)(F)F)c1`, for which the growth is 58.5% in the assay with SK-MEL-2 melanoma; 67.5% in the assay on EKVX NSCLC; 83.9% in the assay with SN12C renal; 67.8% in the assay with UO-31 renal; 83.4% in the assay on TK-10 renal; 82.6% in the assay on ACHN renal. Moreover, the values for the growth in the assay with A498 renal, in the assay with CCRF-CEM leukemia and with MOLT-4 leukemia were -26.1% (active), 77.9% and 86.3%, respectively.

For `COc1ccccc1CNCCCN1C(=O)c2ccc3c4c(ccc(c24)C1=O)C(=O)N(CCCNCCCN)C3=O`, the growth in the assay with SK-MEL-2 melanoma was -47.3% (active); with EKVX NSCLC, 34.7%; with SN12C renal it was -56.8% (active); in the assay with UO-31 renal, 23.3%; in the assay on TK-10 renal, 33.3%; in the assay with ACHN renal, 9.16% (active). For the same compound, the growth in the assay with A498 renal is 14.9%; with CCRF-CEM leukemia it was 7.88% (active); in the assay on MOLT-4 leukemia it was -24.5% (active).

`Clc1ccc(C2=NN[C@H](c3cn(-c4ccccc4)nc3-c3ccccc3)C2)cc1`: the growth is 91.4% in the assay on SK-MEL-2 melanoma; 35.3% in the assay with EKVX NSCLC; 51.2% in the assay on SN12C renal; 105% in the assay with UO-31 renal; 99.2% in the assay on TK-10 renal; 53.1% with ACHN renal. Further, the growth is 91% in the assay with A498 renal, 78.3% in the assay with CCRF-CEM leukemia and 77.9% with MOLT-4 leukemia.

In the case of `CCSc1cnnc2ccccc12`, the growth is 115% in the assay on SK-MEL-2 melanoma; 98.9% in the assay with EKVX NSCLC; 103% in the assay with SN12C renal; 94.3% with UO-31 renal; 116% in the assay on TK-10 renal; 95.1% in the assay on ACHN renal. Besides, the values for the growth in the assay on A498 renal, in the assay on CCRF-CEM leukemia and in the assay with MOLT-4 leukemia were 89.3%, 97.2% and 89.7%, respectively.

As for `S=C(S)Oc1cccc2cccnc12`, the growth is 105% with SK-MEL-2 melanoma; 115% with EKVX NSCLC; 89.8% in the assay with SN12C renal; 62.2% in the assay with UO-31 renal; 100% in the assay with TK-10 renal; 96.2% in the assay with ACHN renal. In addition, the growth in the assay with A498 renal is 105%; in the assay with CCRF-CEM leukemia, 103%; in the assay on MOLT-4 leukemia, 83.6%.

Turning to `Nc1c(N)c2ccccc2c2ccccc12`, the growth in the assay with SK-MEL-2 melanoma is 106%; with EKVX NSCLC, 92.6%; with SN12C renal it was 99.5%; in the assay with UO-31 renal it was 69.1%; with TK-10 renal it was 119%; with ACHN renal it was 111%. Moreover, the figures for the growth in the assay with A498 renal, in the assay with CCRF-CEM leukemia and with MOLT-4 leukemia were 113%, 104% and 100%, respectively.

With `CCCCOC(=O)c1cc(O)c(O)c(O)c1`, the growth was 75% in the assay on SK-MEL-2 melanoma; 83.6% with EKVX NSCLC; 62.7% with SN12C renal; 31.7% in the assay on UO-31 renal; 73% with TK-10 renal; 75% with ACHN renal. For the same compound, the growth with A498 renal is 122%; in the assay with CCRF-CEM leukemia, 36.5%; with MOLT-4 leukemia, 30.7%.

As for `O/N=C1\c2ccccc2-c2ccc(Br)cc21`, the growth with SK-MEL-2 melanoma was 115%; with EKVX NSCLC it was 88.6%; with SN12C renal, 101%; in the assay on UO-31 renal, 81.6%; with TK-10 renal, 108%; with ACHN renal, 94.2%. Moreover, the growth with CAKI-1 renal is 91.6%; with CCRF-CEM leukemia it was 71.8%; with MOLT-4 leukemia it was 89.2%.

On to `CCN1C(=O)N(CC)C2C1NN=c1s/c(=C\c3ccc(Br)cc3)c(=O)n12` (stereo not given), for which the growth with SK-MEL-2 melanoma was 24.8%; in the assay with EKVX NSCLC it was 38.2%; in the assay on SN12C renal it was 33.9%; in the assay with UO-31 renal, 35.4%; with TK-10 renal it was 52.7%; with ACHN renal, 29.2%. The growth with A498 renal was 12.6%; in the assay with CCRF-CEM leukemia, 11.4%; in the assay with MOLT-4 leukemia it was 12.6%.

On to `C=C1C(=O)O[C@H]2[C@H]1CC/C(COC(=O)NCc1[nH]nc3ccccc13)=C\CC[C@@]1(C)O[C@@H]21`, for which the growth is 30.9% in the assay on SK-MEL-2 melanoma; 50.1% with EKVX NSCLC; 35.4% in the assay with SN12C renal; 71.5% with UO-31 renal; -4.85% (active) with TK-10 renal; 14.4% in the assay with ACHN renal. Moreover, the growth is 94.3% in the assay on A498 renal, -6.22% (active) in the assay on CCRF-CEM leukemia and -12.7% (active) with MOLT-4 leukemia.

Regarding `c1ccc2c(N=NSc3ncnc4nc[nH]c34)c3ccccc3nc2c1`, the growth with SK-MEL-2 melanoma was -23.6% (active); in the assay with EKVX NSCLC, 16.7%; with SN12C renal it was 4.81% (active); in the assay on UO-31 renal, 4.86% (active); in the assay with TK-10 renal, 36.4%; in the assay with ACHN renal, -27.8% (active). Moreover, the growth is -8% (active) with A498 renal, -4.86% (active) in the assay with CCRF-CEM leukemia and -17.4% (active) in the assay on MOLT-4 leukemia.

Turning to `CN(C)CC(=O)c1ccc2cc(Br)c3ccccc3c2c1`, the growth in the assay with SK-MEL-2 melanoma was 61.3%; in the assay with EKVX NSCLC, 89.7%; with SN12C renal it was 72.6%; in the assay with UO-31 renal, 36%; in the assay with TK-10 renal, 72.7%; in the assay on ACHN renal it was 59.7%. Besides, the growth with A498 renal is 42.2%; in the assay with CCRF-CEM leukemia, 71.3%; in the assay on MOLT-4 leukemia, 40.3%.

As to `COc1ccc(C(=O)OC2C(OC3C(O)COC(O[C@H]4C[C@H]5[C@@H]6CC=C7C[C@@H](O)CC[C@]7(C)[C@H]6CC[C@]5(C)[C@H]4[C@H](C)C(=O)CCC(C)C)C3OC(C)=O)OCC(O)C2O)cc1` (stereo not given in full), the growth in the assay with SK-MEL-2 melanoma is -52% (active); with EKVX NSCLC it was 7.53% (active); in the assay with SN12C renal, 44.3%; with UO-31 renal it was -35.7% (active); with TK-10 renal it was -20.1% (active); in the assay on ACHN renal it was 28.6%. For the same compound, the growth with A498 renal was -82.2% (active); in the assay on CCRF-CEM leukemia, -23.2% (active); with MOLT-4 leukemia it was -42.4% (active).

As to `COc1cc(-c2nn(C(=O)NCCN3CCN(C)CC3)cc2-c2ccncc2)ccc1Cl`, the growth was 89.5% with SK-MEL-2 melanoma; 46.9% in the assay on EKVX NSCLC; 82.4% in the assay on SN12C renal; 54% with UO-31 renal; 20.5% with TK-10 renal; 69.5% with ACHN renal. For the same compound, the results for the growth with A498 renal, in the assay on CCRF-CEM leukemia and in the assay with MOLT-4 leukemia were 65.8%, 88.8% and 77.4%, respectively.

In the case of `COc1nccc2c(Sc3ccccc3)nc(N)nc12`, the growth with SK-MEL-2 melanoma is 101%; in the assay with EKVX NSCLC, 117%; with SN12C renal, 105%; with UO-31 renal, 75.3%; with TK-10 renal, 103%; with ACHN renal, 108%. For the same compound, the growth is 76.2% with A498 renal, 97.7% with CCRF-CEM leukemia and 94.5% with MOLT-4 leukemia.
